# PubChem BioAssay (NCATS)
# Records with an inconclusive call do not appear. Entries that show only a call come without a potency. A number with no mark means an inactive call. The source made the active and inactive calls. Unless noted, the call rests on the fitted dose curve; in most records, active means well fitted curve in the direction sought with a large enough effect; inconclusive means small, poorly fitted or top-dose-only effect, or another doubt; inactive means no such curve, though single readings can be large; an effect the other way counts as inactive or inconclusive.
# Legend:
# [1] = target: Cytochrome P450 3A4 (Homo sapiens) (UniProt P08684); test: qHTS for inhibitors of CYP3A4 against the NCATS DSHEA and TCM libraries (AID 1919971); further: potency means the concentration at half of the fitted maximal effect;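 on activity change, negative = inhibition: inhibition lowers luminescence from luciferin made by CYP3A4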
# Summary of the method: (§1)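 Substances were tested against enzyme with a pro-luciferin substrate; minus-enzyme wells served as background. After NADPH-initiated oxidation (30-45 min, RT), light was generated with P450-Glo reagent.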
# [2] = target: Cytochrome P450 2C9 (Homo sapiens) (UniProt P11712); test: qHTS for inhibitors of CYP2C9 against the NCATS DSHEA and TCM libraries (AID 1919973); further: potency means the concentration at half of the fitted maximal effect;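 on activity change, negative = inhibition: luminogenic pro-luciferin CYP2C9 substrate turned into luciferin with NADPH regeneration; series mostly up to about 34 µM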
# Summary of the method: as §1
# [3] = target: Cytochrome P450 2C19 (Homo sapiens) (UniProt P33261); test: qHTS for inhibitors of CYP2C19 against the NCATS DSHEA and TCM libraries (AID 1919974);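 further: luminescence from luciferin released by CYP2C19 oxidation of a pro-luciferin substrate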; further: potency means the concentration at half of the fitted maximal effect
# Summary of the method: as §1
# [4] = target: Cytochrome P450 1A2 (Homo sapiens) (UniProt P05177); test: qHTS for inhibitors of CYPIA2 against the NCATS DSHEA and TCM libraries (AID 1919976); further: series mostly up to about 37 µM
# Summary of the method: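 Luminescence read-out: pro-luciferin converted to D-luciferin by CYP1A2, detected with P450-Glo reagent after 30 min RT. Enzyme plus substrate got compounds for 15 min RT; NADPH regeneration solution (final 1x) started a 30-45 min reaction, light-protected.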
# [5] = target: Cytochrome P450 1A2 (Homo sapiens) (UniProt P05177); test: p450-cyp1a2 (AID 410; calls by dose curve; further: potency means the concentration at half of the fitted maximal effect)
# Summary of the method: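 20nM CYP1A2, 100uM Luciferin-ME (=Km), 100mM KPO4; cpd 10 min RT; +NADPH regen, 60 min RT; stop/detect 20 min; luminescence. Normalized to furafylline 57 uM = full inhibition.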
# [6] = target: Dual specificity protein kinase CLK4 (Homo sapiens) (UniProt Q9HAZ1); test: qHTS Assay for Inhibitors of CDC-like Kinase 4 (ADP-Glo Assay) (AID 1771); further: nearly all actives have a fitted effect of over 70% in size; further: potency means the concentration at half of the fitted maximal effect
# Summary of the method: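 25 nM Clk4, 100 uM RS peptide, 1 uM ATP (final); 2 mM MgCl2, 0.5 mM EGTA, 2.5 mM DTT, 0.01% Triton X-100; 1 hr RT. ADP-Glo readout: ATP depletion 45 min, conversion/luciferase 30 min, luminescence.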
# [7] = Dual reporter qHTS for antagonist of Pregnane X Receptor (hPXR) against the NCATS DSHEA and TCM libraries: Fluorescence Readout (AID 1920061)
# Summary of the method: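 Antagonist mode: rifampicin 2 uM final co-added with compounds to hPXR-LucHepG2 cells for 24 h at 37C. Viability by CellTiter-Fluor, Ex/Em 405/540 nm, 1 h; reporter by ONE-Glo luminescence.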
# [8] = target: Glutathione peroxidase 1 (Homo sapiens) (UniProt P07203); test: Primary qHTS Assay for Inhibitors of Recombinant Selenoprotein Glutathione Peroxidase 1 (GPX1) (AID 1845191); further: nearly all actives have a fitted effect of over 65% in size
# Summary of the method: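 NADPH consumption tracked by fluorescence at 340/450 nm between t=0 and t=15 min, room temperature. Final mix: 10 nM GPX1, 100 nM glutathione reductase, 1 mM GSH, 0.5 mM NADPH, 0.5 mM cumene hydroperoxide, 0.01% BSA; 30 min compound–enzyme preincubation.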
# [9] = target: Phospholipid hydroperoxide glutathione peroxidase GPX4 (Homo sapiens) (UniProt P36969); test: Primary qHTS Assay for Inhibitors of Recombinant Selenoprotein Glutathione Peroxidase 4 (GPX4) (AID 1845192); further: nearly all actives have a fitted effect of over 65% in size; further: potency means the concentration at half of the fitted maximal effect; on activity change, negative = inhibition: series mostly up to about 50 µM
# Summary of the method: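 NADPH consumption followed by fluorescence at 340/450 nm, t=0 and after 15 min at room temperature. Reaction started with cumene hydroperoxide (0.5 mM final) after 30 min compound–GPX4 preincubation; final 200 nM GPX4, 100 nM GR, 1 mM GSH, 0.5 mM NADPH.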
# [10] = target: Dual specificity protein kinase CLK4 (Homo sapiens) (UniProt Q9HAZ1); test: qHTS Assay for Inhibitors of CDC-like Kinase 4 (ADP-FP Assay) (AID 1795);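 further: recombinant human CLK4 phosphorylating RS repeat peptide at 1 µM ATP; series mostly up to about 50 µM; nearly all actives have a fitted effect of over 60% in size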
# Summary of the method: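 Kinase activity was measured as ADP production using Transcreener orange tracer (4 nM) and ADP antibody (1 ug/mL) fluorescence polarization, with ADP calculated from a calibration curve. The 1 h reaction contained 6.25 nM Clk4, 1 uM ATP and 100 uM RS peptide at pH 7.5 with Mg2+.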
# Cytochrome P450 2C9 (Homo sapiens), sequence (P11712 whole entry, looked up): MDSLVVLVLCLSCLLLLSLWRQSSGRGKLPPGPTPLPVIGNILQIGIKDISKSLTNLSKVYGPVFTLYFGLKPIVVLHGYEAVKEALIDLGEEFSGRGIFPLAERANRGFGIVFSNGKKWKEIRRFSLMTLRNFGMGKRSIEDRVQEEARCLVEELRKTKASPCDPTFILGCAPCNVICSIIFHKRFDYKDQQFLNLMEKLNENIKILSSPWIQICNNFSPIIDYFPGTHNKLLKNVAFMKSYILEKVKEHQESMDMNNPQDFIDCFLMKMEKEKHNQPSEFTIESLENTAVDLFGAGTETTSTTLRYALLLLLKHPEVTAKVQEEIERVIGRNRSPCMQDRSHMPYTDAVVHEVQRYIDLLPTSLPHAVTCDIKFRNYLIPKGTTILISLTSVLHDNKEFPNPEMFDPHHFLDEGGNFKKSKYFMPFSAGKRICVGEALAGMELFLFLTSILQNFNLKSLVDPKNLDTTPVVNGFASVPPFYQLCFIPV
# Cytochrome P450 2C19 (Homo sapiens), sequence (P33261 whole entry, looked up): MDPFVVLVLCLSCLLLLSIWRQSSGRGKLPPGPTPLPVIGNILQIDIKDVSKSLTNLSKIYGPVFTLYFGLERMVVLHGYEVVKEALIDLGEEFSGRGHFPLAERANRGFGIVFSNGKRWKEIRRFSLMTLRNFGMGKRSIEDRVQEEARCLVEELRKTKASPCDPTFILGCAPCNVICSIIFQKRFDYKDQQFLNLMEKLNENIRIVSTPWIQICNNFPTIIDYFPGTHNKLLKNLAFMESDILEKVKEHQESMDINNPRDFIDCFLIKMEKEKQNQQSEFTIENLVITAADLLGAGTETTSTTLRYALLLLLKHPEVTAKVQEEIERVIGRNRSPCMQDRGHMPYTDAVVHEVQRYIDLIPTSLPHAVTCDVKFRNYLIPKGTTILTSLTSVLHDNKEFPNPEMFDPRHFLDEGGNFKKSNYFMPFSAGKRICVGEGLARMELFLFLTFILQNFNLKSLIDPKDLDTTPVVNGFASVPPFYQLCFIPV
# Cytochrome P450 1A2 (Homo sapiens), sequence (P05177 whole entry, looked up): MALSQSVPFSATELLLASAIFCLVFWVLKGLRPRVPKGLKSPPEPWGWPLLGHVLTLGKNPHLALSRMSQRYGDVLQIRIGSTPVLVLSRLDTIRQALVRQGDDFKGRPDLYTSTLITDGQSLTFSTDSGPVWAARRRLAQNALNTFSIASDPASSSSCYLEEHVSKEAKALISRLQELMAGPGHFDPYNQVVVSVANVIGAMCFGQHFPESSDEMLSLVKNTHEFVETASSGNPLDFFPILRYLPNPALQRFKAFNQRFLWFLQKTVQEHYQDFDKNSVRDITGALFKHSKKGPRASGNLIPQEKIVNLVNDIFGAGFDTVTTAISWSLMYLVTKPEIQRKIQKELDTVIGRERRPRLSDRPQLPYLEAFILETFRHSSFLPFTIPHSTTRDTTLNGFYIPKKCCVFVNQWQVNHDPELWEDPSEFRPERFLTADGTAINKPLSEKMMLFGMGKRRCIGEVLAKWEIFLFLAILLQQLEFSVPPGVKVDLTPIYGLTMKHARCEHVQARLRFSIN
# Dual specificity protein kinase CLK4 (Homo sapiens), sequence (Q9HAZ1 whole entry, looked up): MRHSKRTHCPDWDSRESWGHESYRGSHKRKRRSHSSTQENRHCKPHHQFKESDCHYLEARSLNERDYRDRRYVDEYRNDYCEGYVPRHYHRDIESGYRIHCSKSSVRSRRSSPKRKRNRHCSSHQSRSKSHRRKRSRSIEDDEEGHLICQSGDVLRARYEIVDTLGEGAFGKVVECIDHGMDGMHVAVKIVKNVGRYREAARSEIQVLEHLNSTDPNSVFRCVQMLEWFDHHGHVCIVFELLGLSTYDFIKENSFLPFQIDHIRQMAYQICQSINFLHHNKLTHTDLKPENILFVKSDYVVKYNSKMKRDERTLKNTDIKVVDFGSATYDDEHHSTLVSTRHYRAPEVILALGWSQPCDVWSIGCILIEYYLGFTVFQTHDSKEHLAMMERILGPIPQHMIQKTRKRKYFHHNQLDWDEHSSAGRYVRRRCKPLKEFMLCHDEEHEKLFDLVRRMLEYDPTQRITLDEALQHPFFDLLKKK
# Cytochrome P450 3A4 (Homo sapiens), sequence (P08684 whole entry, looked up): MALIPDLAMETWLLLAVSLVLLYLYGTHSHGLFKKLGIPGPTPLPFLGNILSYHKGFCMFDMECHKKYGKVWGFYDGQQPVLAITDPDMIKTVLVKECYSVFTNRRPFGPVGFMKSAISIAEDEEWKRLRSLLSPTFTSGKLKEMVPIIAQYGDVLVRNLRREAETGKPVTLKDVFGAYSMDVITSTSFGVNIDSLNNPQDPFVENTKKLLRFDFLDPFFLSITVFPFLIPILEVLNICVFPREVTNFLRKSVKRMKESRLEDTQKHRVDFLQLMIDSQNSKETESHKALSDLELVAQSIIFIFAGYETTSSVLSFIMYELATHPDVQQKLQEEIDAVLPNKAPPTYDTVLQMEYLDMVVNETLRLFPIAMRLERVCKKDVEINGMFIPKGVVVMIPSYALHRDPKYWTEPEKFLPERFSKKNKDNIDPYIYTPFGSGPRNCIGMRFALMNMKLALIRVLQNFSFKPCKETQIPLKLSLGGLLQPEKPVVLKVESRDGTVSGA
# Glutathione peroxidase 1 (Homo sapiens), sequence (P07203 whole entry, looked up): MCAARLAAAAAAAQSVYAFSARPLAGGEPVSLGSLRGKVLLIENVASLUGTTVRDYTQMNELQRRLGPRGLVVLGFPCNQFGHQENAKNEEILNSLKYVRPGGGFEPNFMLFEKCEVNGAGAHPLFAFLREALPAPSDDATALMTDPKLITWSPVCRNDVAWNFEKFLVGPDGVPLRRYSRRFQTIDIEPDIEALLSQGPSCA
# Phospholipid hydroperoxide glutathione peroxidase GPX4 (Homo sapiens), sequence (P36969 whole entry, looked up): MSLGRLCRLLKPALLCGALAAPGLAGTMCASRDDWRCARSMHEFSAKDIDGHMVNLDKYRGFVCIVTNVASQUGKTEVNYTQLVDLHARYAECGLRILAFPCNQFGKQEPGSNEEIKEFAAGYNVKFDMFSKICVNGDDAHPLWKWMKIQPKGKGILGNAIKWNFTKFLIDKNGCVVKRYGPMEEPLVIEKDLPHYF
compound,measurement,setting,value
CN(CC(=O)O)C(=N)N,Potency,[1],inactive
same,Potency,[2],inactive
same,Potency,[3],inactive
same,Potency,[4],inactive
CN(C)C(=O)c1ccc(-c2cc(NCc3ccccc3)ncn2)cc1,Potency,[5],12.6 µM (active)
same,Potency,[6],31.6 µM (active)
CC(C)[C@H](C)CC[C@@H](C)[C@H]1CC[C@H]2[C@@H]3CC=C4C[C@@H](O)CC[C@]4(C)[C@H]3CC[C@]12C,Potency,[1],inactive
same,Potency,[2],inactive
same,Potency,[3],inactive
same,Potency,[4],inactive
COc1ncc2nc(-c3ccccc3)c(=O)n(CCc3ccccc3)c2n1,Potency,[6],inactive
CC(C)=CCC[C@](C)(O[C@@H]1O[C@H](CO)[C@@H](O)[C@H](O)[C@H]1O)[C@H]1CC[C@]2(C)[C@@H]1[C@H](O)C[C@@H]1[C@@]3(C)CC[C@H](O)C(C)(C)[C@@H]3[C@@H](O[C@@H]3O[C@H](CO)[C@@H](O)[C@H](O)[C@H]3O[C@@H]3O[C@@H](C)[C@H](O)[C@@H](O)[C@H]3O)C[C@]12C,Potency,[1],inactive
same,Potency,[2],inactive
same,Potency,[3],inactive
same,Potency,[4],inactive
same,outcome,[7],inactive
Cc1noc(C)c1-c1nc(N2CCN(C)CC2)c2ccccc2n1,Potency,[5],0.316 µM (active)
same,Potency,[6],28.2 µM (active)
CC/C=C\C/C=C\C/C=C\C/C=C\CCCCC(=O)O,"activity change, negative = inhibition",[1],5.33% [at 4.27 µM]
same,"activity change, negative = inhibition",[2],-16.1% [at 4.27 µM]
same,"activity change, negative = inhibition",[3],43.3% [at 4.27 µM]
same,"activity change, negative = inhibition",[4],16.4% [at 4.62 µM]
COCCn1c(=O)c(CCc2ccccc2)nc2cnc(N(C)C)nc21,Potency,[5],1.26 µM (active)
same,Potency,[6],inactive
CCCCCC/C=C\CCCCCCCC(=O)O,Potency,[8],inactive
same,Potency,[9],14.1 µM (active)
same,Potency,[1],inactive
same,Potency,[3],inactive
O=c1c(CCc2ccccc2)nc2cnc(N3CCNCC3)nc2n1Cc1cccs1,Potency,[6],inactive
same,Potency,[10],inactive
O=c1c(-c2ccccc2)nc2cncnc2n1Cc1ccccc1,Potency,[6],inactive
O=Cc1ccccc1O,Potency,[1],inactive
same,Potency,[2],inactive
same,Potency,[3],inactive
same,Potency,[4],inactive
O=C(/C=C/c1ccc(O)c(O)c1)O[C@@H]1CC(C(=O)O)=C[C@@H](O)[C@H]1O,Potency,[1],inactive
same,Potency,[2],inactive
same,Potency,[3],inactive
same,Potency,[4],inactive
CC(C)=CCCC(C)=CCCC(C)=CCCC=C(C)CCC=C(C)CCC=C(C)C,Potency,[8],inactive
same,Potency,[9],inactive
same,Potency,[1],inactive
same,Potency,[2],inactive
same,Potency,[3],inactive
same,Potency,[4],inactive
C=C1CC[C@H](O)C/C1=C\C=C1/CCC[C@]2(C)[C@@H]([C@H](C)CC[C@H](C)C(C)C)CC[C@@H]12,Potency,[1],15.8 µM (active)
same,Potency,[2],10 µM (active)
same,Potency,[3],22.4 µM (active)
same,Potency,[4],inactive
